Reference: PubChem BioAssay (NCATS)
“And” between values parts separate entries of the source, which are not always exact repeats. Identical values can stand only once. Inconclusive results are not listed. A number with no mark means an inactive call. The source made the active and inactive calls. Calls follow the shape of the dose curve; as a rule, active = well fitted curve in the direction sought with a large enough effect; inconclusive = small, poorly fitted or top-dose-only effect, or another doubt; inactive = no such curve, though single readings can be large; an effect the other way counts as inactive or inconclusive.

How the values were obtained:
[1] = target: Cellular tumor antigen p53 (Homo sapiens) (UniProt P04637); test: Primary qHTS for small molecule compounds that upregulate eGFP-tagged delta133p53alpha (in N-terminal) cells. (AID 2060322); conditions: NCI-H358 eGFP-delta133p53alpha fluorescence, 24 h; activation: active compounds read high; also: nearly all actives have a fitted effect of over 75% in size;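 as to activation: series mostly up to about 56 µM; 0% = DMSO vehicle and 100% = reference activator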
Sequence of Cellular tumor antigen p53 (Homo sapiens) (P04637 whole entry, looked up): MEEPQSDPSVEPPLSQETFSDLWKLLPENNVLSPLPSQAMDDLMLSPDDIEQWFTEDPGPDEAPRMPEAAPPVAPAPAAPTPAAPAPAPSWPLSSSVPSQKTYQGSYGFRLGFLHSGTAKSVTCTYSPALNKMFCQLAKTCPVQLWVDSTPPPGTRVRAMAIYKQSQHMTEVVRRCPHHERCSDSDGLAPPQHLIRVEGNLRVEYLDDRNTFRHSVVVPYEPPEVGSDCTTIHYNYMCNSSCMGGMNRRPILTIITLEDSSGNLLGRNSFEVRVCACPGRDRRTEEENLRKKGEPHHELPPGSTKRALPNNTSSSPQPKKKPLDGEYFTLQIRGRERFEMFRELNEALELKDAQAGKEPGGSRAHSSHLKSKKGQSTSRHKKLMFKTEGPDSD
Outline: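 NCI-H358 cells pre-induced 24 h with 10 ng/ml doxycycline to express N-terminal eGFP-delta133p53alpha, then dosed 24 h at 37C without doxycycline; fixed, Hoechst-stained, GFP intensity by laser scanning cytometry, normalized to DMSO (0%) and 57.5 uM 5-azacytidine (100%).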

[2] = BET inhibitor-based combinations targeting novel dependencies in MECOM-rearranged (r) AML: SET-2 cell line (AID 2202231); conditions: SET-2 AML cells viability, CellTiter-Glo luminescence, 48 h; viability: active compounds read low, concentration not given here; also: nearly all actives have a fitted effect of over 35% in size;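 as to viability: plate controls were DMSO treated cells for no effect and wells without cells for full effect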
Outline: (§1)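 Here, 11-point titrations of each agent were applied to 500 seeded cells and incubated 48 hr; CellTiter-Glo signal, scaled against DMSO and empty wells, was integrated as AUC, then Z-scored within the individual line.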

[3] = BET inhibitor-based combinations targeting novel dependencies in MECOM-rearranged (r) AML: UCSD-AML1 cell line (AID 2202235); also: nearly all actives have a fitted effect of over 40% in size
Outline: (§2)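 Normalized to DMSO and empty-well controls, the luminescence data from CellTiter-Glo after 48 hr drug exposure were fitted across 11 concentrations. Reported metrics are area under the dose-response curve and its Z-transformed form.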

[4] = BET inhibitor-based combinations targeting novel dependencies in MECOM-rearranged (r) AML: HNT-34 cell line (AID 2202234); also: nearly all actives have a fitted effect of over 35% in size
Outline: as §2

[5] = BET inhibitor-based combinations targeting novel dependencies in MECOM-rearranged (r) AML: AML-191 cell line (AID 2202236; also: nearly all actives have a fitted effect of over 35% in size)
Outline: as §1

[6] = BET inhibitor-based combinations targeting novel dependencies in MECOM-rearranged (r) AML: AML-194 cell line (AID 2202237; also: nearly all actives have a fitted effect of over 40% in size)
Outline: as §1

[7] = BET inhibitor-based combinations targeting novel dependencies in MECOM-rearranged (r) AML: MV-4-11 cell line (AID 2202233); also: nearly all actives have a fitted effect of over 45% in size
Outline: as §2

[8] = BET inhibitor-based combinations targeting novel dependencies in MECOM-rearranged (r) AML: OCI-AML3 cell line (AID 2202232); conditions: Potency: OCI-AML3 viability; also: nearly all actives have a fitted effect of over 35% in size
Outline: as §1
Potency is read from the fitted curve at half-maximal effect.

In the case of `CCC(c1ccc(O)cc1)C(CC)c1ccc(O)cc1` (configuration not stated), the activation [1] is reported as 3.07%, the viability [2] is reported as 99.8% and the Potency [3] is reported as “inactive”.

In the case of `CCOc1cc(N)c(Cl)cc1C(=O)NCC1CN(Cc2ccc(F)cc2)CCO1` (configuration not stated), the activation [1] is reported as -2.82% and 4.36%, the viability [2] is reported as 105% and the Potency [4] is reported as “inactive”. For the same compound, the Potency [5] was “inactive” and the Potency [6] was “inactive”.

For `Nc1nc(N)nc(-c2cc(Cl)ccc2Cl)n1`, the activation [1] was 2.82% and 12%, the viability [2] was 105% and the Potency [4] was “inactive”. The Potency [3] was “inactive” and the Potency [6] was “inactive”.

For `COc1ccccc1C(=O)Nc1cc2c(cc1N1CCCCC1)n(C)c(=O)n2C`, the activation [1] was -12.3%, the viability [2] was 101% and the Potency [4] was “inactive”. The Potency [3] was “inactive”, the Potency [5] was “inactive” and the Potency [6] was “inactive”.

With `COc1ccc(C(=O)CC(=O)c2ccc(C(C)(C)C)cc2)cc1` the activation [1] was -17.5% and -8.43%, the viability [2] was 107% and the Potency [3] was “inactive”. The Potency [5] was 20.9 µM (active).

In the case of `N=C(N)c1ccc2cc(OC(=O)c3ccc(N=C(N)N)cc3)ccc2c1`, the activation [1] is reported as -10.5%, the viability [2] is reported as 105% and the Potency [3] is reported as 23.5 µM (active). The Potency [5] was 23.5 µM (active).

In the case of `CN(C)c1ccc2cc(C(=O)N[C@@H](CCCN=C(N)CCl)C(=O)NCc3ccccc3)ccc2c1`, the activation [1] is reported as 2.27%, the viability [2] is reported as 99.2% and the Potency [7] is reported as “inactive”. The Potency [6] was “inactive”.

With `CC(=O)OC1C(C)OC(Oc2c(-c3ccc(O)cc3)oc3cc(O)cc(O)c3c2=O)C(O)C1OC(C)=O` (configuration not stated) the activation [1] was 34.7%, the viability [2] was 114% and the Potency [4] was “inactive”. For the same compound, the Potency [3] was “inactive”, the Potency [5] was “inactive” and the Potency [6] was “inactive”.

In the case of `COc1cc(F)c(C(C)C)cc1-c1ccc(C(F)(F)F)cc1CN1C(=O)O[C@H](c2cc(C(F)(F)F)cc(C(F)(F)F)c2)[C@@H]1C`, the activation [1] is reported as -9.08%, the viability [2] is reported as 105% and the Potency [4] is reported as “inactive”. For the same compound, the Potency [3] was “inactive” and the Potency [6] was “inactive”.

For `COc1ccc(-c2coc3cc(O)cc(O)c3c2=O)cc1`, the activation [1] was 22.8%, the viability [2] was 45.9% and the Potency [3] was “inactive”. For the same compound, the Potency [5] was “inactive” and the Potency [6] was “inactive”.

For `CC(C)(C)c1cc(C(C)(C)C)c(NC(=O)c2c[nH]c3ccccc3c2=O)cc1O`, the activation [1] was 27.3%, the Potency [8] was 20.9 µM (active) and the Potency [7] was 23.5 µM (active).

With `CO[C@@H](C(=O)N1Cc2[nH]nc(NC(=O)c3ccc(N4CCN(C)CC4)cc3)c2C1)c1ccccc1` the activation [1] was 20.9%, the Potency [8] was 1.86 µM (active) and the Potency [7] was 0.148 µM (active). The Potency [4] was 0.105 µM (active) and the Potency [3] was 0.148 µM (active).

With `CCc1cc(Nc2nccc(-c3c(-c4ccc(OC)c(C(=O)Nc5c(F)cccc5F)c4)nc4ccccn34)n2)c(OC)cc1N1CCC(N2CCN(S(C)(=O)=O)CC2)CC1` the activation [1] was 14.2% and 2.68%, the viability [2] was 113% and the Potency [3] was 10.5 µM (active). The Potency [5] was 11.8 µM (active) and the Potency [6] was 11.8 µM (active).

For `O=c1[nH]c(=O)n([C@H]2C[C@H](O)[C@@H](CO)O2)cc1I`, the activation [1] was -6.69%, the Potency [2] was 3.72 µM (active) and the Potency [7] was 18.6 µM (active). The Potency [6] was 16.6 µM (active).

In the case of `NCc1c[nH]c(=S)n1[C@H]1CCc2c(F)cc(F)cc2C1`, the activation [1] is reported as -19.4%, the viability [2] is reported as 110% and the Potency [5] is reported as “inactive”. For the same compound, the Potency [6] was “inactive”.

With `COC(=O)C[C@](O)(CCCC(C)(C)O)C(=O)O[C@@H]1C(OC)=C[C@]23CCCN2CCc2cc4c(cc2[C@H]13)OCO4` the activation [1] was -1.17%, the Potency [2] was 0.148 µM (active) and the Potency [4] was 0.0417 µM (active). For the same compound, the Potency [3] was 0.0148 µM (active) and the Potency [5] was 0.059 µM (active).

For `CO[C@@H]1[C@H](N(C)C(=O)c2ccccc2)C[C@H]2O[C@]1(C)n1c3ccccc3c3c4c(c5c6ccccc6n2c5c31)C(=O)NC4`, the activation [1] was 25.1%, the Potency [8] was 3.32 µM (active) and the Potency [7] was 0.0934 µM (active).

With `COc1cc([C@H]2Oc3cc([C@H]4Oc5cc(O)cc(O)c5C(=O)[C@@H]4O)ccc3O[C@@H]2CO)ccc1O` the activation [1] was -20.1%, the viability [2] was 119% and the Potency [6] was “inactive”.

In the case of `O=C(O)CCC1CCC(c2cc(F)ccc2F)(S(=O)(=O)c2ccc(Cl)cc2)CC1` (configuration not stated), the activation [1] is reported as 33.4%, the Potency [8] is reported as “inactive” and the Potency [7] is reported as “inactive”. For the same compound, the Potency [4] was “inactive” and the Potency [3] was “inactive”.

For `CCCCCCOC(=O)NC(=N)c1ccc(NCc2nc3cc(C(=O)N(CCC(=O)OCC)c4ccccn4)ccc3n2C)cc1`, the activation [1] was -36.8%, the Potency [8] was 8.33 µM (active) and the Potency [7] was 8.33 µM (active).

In the case of `Nc1nc(Cl)nc2c1ncn2[C@@H]1O[C@H](CO)[C@@H](O)[C@@H]1F`, the activation [1] is reported as -10.7%, the Potency [2] is reported as 0.263 µM (active) and the Potency [4] is reported as 0.166 µM (active). For the same compound, the Potency [3] was 0.0263 µM (active) and the Potency [5] was 0.0742 µM (active).

For `COc1ccc(-c2ccc3c(N4CCOCC4)nc(N4C[C@@H](C)O[C@@H](C)C4)nc3n2)cc1CO`, the Potency [1] was 21.7 µM (active), the Potency [8] was 1.18 µM (active) and the Potency [7] was 1.05 µM (active). The Potency [4] was 0.934 µM (active).

With `CC(COc1ccccc1)N(CCCl)Cc1ccccc1` (configuration not stated) the activation [1] was -9.21% and 7.69%, the viability [2] was 99.7% and the Potency [4] was 16.6 µM (active). For the same compound, the Potency [3] was “inactive”, the Potency [5] was “inactive” and the Potency [6] was “inactive”.

With `CC(C)c1ccc2oc3nc(N)c(C(=O)O)cc3c(=O)c2c1` the activation [1] was 16.6% and 7.34%, the viability [2] was 106% and the Potency [4] was 14.8 µM (active). For the same compound, the Potency [3] was “inactive”.

In the case of `CC(=O)Oc1cc2c(s1)CCN(C(C(=O)C1CC1)c1ccccc1F)C2` (configuration not stated), the activation [1] is reported as 29.4%, the viability [2] is reported as 102% and the Potency [4] is reported as “inactive”. The Potency [5] was “inactive” and the Potency [6] was “inactive”.

In the case of `C[C@H]1COC2=C1C(=O)C(=O)c1c2ccc2c1CCCC2(C)C`, the activation [1] is reported as -1.94%, the Potency [8] is reported as 20.9 µM (active) and the Potency [7] is reported as 13.2 µM (active).

With `CC1=CC(=O)c2ccccc2C1=O` the activation [1] was 1.69% and -31.8%, the Potency [8] was 18.6 µM (active) and the Potency [7] was 7.42 µM (active). The Potency [4] was 23.5 µM (active) and the Potency [6] was 18.6 µM (active).

In the case of `CCCCCCNC(=O)n1cc(F)c(=O)[nH]c1=O`, the activation [1] is reported as -29.9% and -7.59%, the Potency [8] is reported as 1.86 µM (active) and the Potency [7] is reported as 1.66 µM (active). The Potency [3] was 7.42 µM (active).

With `NS(=O)(=O)c1ccc(NC2=CC(=O)c3ccccc3C2=O)cc1` the activation [1] was 4.73%, the Potency [8] was 5.25 µM (active) and the Potency [7] was 0.833 µM (active). The Potency [3] was “inactive”, the Potency [5] was 4.68 µM (active) and the Potency [6] was “inactive”.

With `O=C(O)[C@H](O)[C@@H](O)[C@H](O[C@@H]1O[C@H](CO)[C@H](O)[C@H](O)[C@H]1O)[C@H](O)CO` the activation [1] was -12.6%, the Potency [8] was “inactive” and the Potency [7] was “inactive”. For the same compound, the Potency [4] was “inactive”, the Potency [3] was “inactive” and the Potency [6] was “inactive”.

In the case of `CCCc1cc(C(N)=S)ccn1`, the activation [1] is reported as -10.9% and -12.4%, the Potency [8] is reported as “inactive” and the Potency [7] is reported as “inactive”. For the same compound, the Potency [4] was “inactive”, the Potency [3] was “inactive” and the Potency [5] was “inactive”. For the same compound, the Potency [6] was “inactive”.
